# Results: ChEMBL document CHEMBL3988442, “University of Dundee, Small-Polar-MMV Screening Library” (2021)
# Where “and” joins values, the source holds several entries; their conditions need not be identical. Equal entries are not always repeated. Out of some 34,000 compounds screened, about 290 (0.85%) showed an effect of 50% or more. For the sample, strong results were picked, then their nearest neighbours and some compounds at random.
# Test system: Plasmodium falciparum
# Test: Plasmodium falciparum sporozoite viability assay
# Type: functional, organism-based
# Design: scale not given: in the data most compounds retested in dose-response had high values
SMILES,Percent Effect [%],Percent Effect (10 mM as filed; unlikely as a test dose)
CCn1ncc2c1CCCC2NCc1ccc2c(c1)OCCO2 (configuration not stated),–,33.22% and 25.15%
CCc1ccc(C(=O)NCc2ccnc(N3CCN(C)CC3)c2)o1,8.293,–
Cc1cc(C(=O)N2CCN(c3ncc4c(n3)CCOC4)CC2)sc1C,-7.443,–
OC1CCN(c2ccc(CNc3nc4ccccc4s3)cc2F)CC1,–,62.02% and 41.95% and 71.05%
CN(C)c1ncc(-c2cccc(F)c2)c(C2CNCCO2)n1.Cl (configuration not stated),2.337,–
CCc1cnc(COc2ccc(OC3CCCCNC3=O)cc2)o1 (configuration not stated),–,-31.83% and -45%
CN1CCCC1c1ccnc(-c2ccccc2)n1 (configuration not stated),8.44,–
CC(C)c1n[nH]c(C(=O)Nc2ccccn2)c1Br,–,107.3% and 96.92% and 105.3%
NC(=O)C1CCN(c2ccc3cc(Br)ccc3n2)C1 (configuration not stated),–,-42.56% and -39.12%
Cc1ccccc1OCCCC(=O)NCC1CN(C)CCO1 (configuration not stated),–,6.067% and -2.638% and -0.6996%
CC(Nc1nccc(CCC(F)(F)F)n1)c1nc(-c2ccccn2)no1 (configuration not stated),–,60.54% and 52.08%
COc1ccccc1CNC(=O)CNCCn1cc(C)cn1,7.81,–
Cc1cccc(-c2noc(CN3CCOCC3C)n2)c1 (configuration not stated),5.079,–
Cc1ccc(CC(=O)N2CCN(c3nccs3)CC2)s1,2.447,–
Cc1ccn(CCC(=O)N2CCCC(Cc3cccnc3)C2)n1 (configuration not stated),1.172,–
CC(NC(=O)CCCc1nc(C(C)(C)C)no1)c1ccccn1 (configuration not stated),4.866,–
CN1CCN(C2CCN(c3ccnc(-c4ccccc4)n3)CC2)C1=O,–,-12.56% and 9.01% and -14.11%
COCCOCC(=O)Nc1ccc(C)cc1F,-13.64,–
O=C(NC1CCCCC1)NC1CCCc2c1cnn2CCO (configuration not stated),–,-11.63% and -7.35% and -4.902%

SMILES,Percent Effect [%],Percent Effect (10 mM as filed; unlikely as a test dose)
CC(=O)N1CCOC(c2c(C(=O)NCCN(C)C)sc3ccccc23)C1 (configuration not stated),3.684,–
CC/N=c1\nc(NCC)nc2n1C(O)(Nc1ccc(C)cc1C)CS2 (configuration not stated),–,76.89% and 79.52%
COc1ccccc1C1(C(=O)NCCN2CCCCC2)CCOCC1,7.717,–
CC(C)N1CCN(C)CC(Cc2cc(N(C)C)ncn2)C1 (configuration not stated),2.091,–
Cc1occc1C(=O)N1CCCN(Cc2nccn2C(C)C)CC1,16.64,–
O=C(Cn1cccc2cc(-c3ccc(F)cc3)nc1-2)N1CCC(O)CC1,-1.811,–
CC(=O)N[C@H]1CCO[C@@H](c2cccc(NC(=O)C(C)(C)C)c2)C1,–,12.38% and 11.09% and 3.549%
O=C(O)CCCNC(=O)N1CCc2c([nH]c3ccc(Cl)cc23)C1,–,31.15% and 28.91%
O=C(CCCc1nc(-c2ccccc2)no1)N1CCN(CCO)CC1,11.73,–
CC(C(=O)NCc1ccnc(N2CCOCC2)c1)n1cccn1 (configuration not stated),3.476,–
Cc1csc(CNCC(C)c2nc3ccccc3o2)n1 (configuration not stated),10.3,–
Cc1cc(C(=O)N2CCCC(n3cncn3)C2)no1 (configuration not stated),2.312,–
CCC(CC)c1nnc(NC(=O)N2CCCC(NC(C)=O)C2)s1 (configuration not stated),–,78.77% and 70.93%
O=C(c1cn(-c2ccccc2Cl)nn1)N1CCSCC1,–,-17.97% and -41.49%
O=C1NCCN1C1CCN(CCOc2cccc3ccccc23)CC1,0.4468,–
Cc1ccc2c(c1)C(=O)NCC1(CCN(C(=O)c3cc(C)no3)CC1)O2,21.42,–
OCC1CCCN1c1cc(NCc2ccsc2)ncn1 (configuration not stated),11.95,–
Cc1ccc(NC(=O)Cn2cc(I)cn2)cc1,–,-17.48% and -21.7% and -14.78%
CC(C)N1c2sc(-c3ccsc3)nc2CC1C(=O)NC1CC1 (configuration not stated),–,76.28% and 81.46%

SMILES,Percent Effect [%],Percent Effect (10 mM as filed; unlikely as a test dose)
NC(=O)c1ccc(NC(=O)Cn2cc(I)cn2)cc1,–,84.67% and 86.35% and 89.46%
CSCc1cc(F)ccc1CNC(=O)N1CCOCC1,1.579,–
COCCN(Cc1cccc(C#N)c1)Cc1nc(C)no1,–,48.82% and 52.01%
Cl.c1ccc(-c2cc(CNCCCC3CCOC3)c3nnnn3c2)cc1 (configuration not stated),-4.775,–
NC(=O)C1CN(c2ccc(Br)cn2)CCO1 (configuration not stated),–,-39.17% and -33.44%
CN(CCc1ccccn1)C(=O)c1cnn(-c2ccccc2F)c1N,-5.321,–
c1ccc2sc(N3CCCC4(CCOC4)C3)nc2c1 (configuration not stated),–,-44.73% and -22.63% and -45.78%
CC(c1ccccn1)N(C)Cc1cc2cc3c(cc2[nH]c1=O)OCO3 (configuration not stated),–,18.92% and 31.37% and 23.56%
c1ccc(OCCN2CCC(c3nnc(-c4cccnc4)o3)CC2)cc1,-3.337,–
Cc1ccnc(NCCNC(=O)CCNC(=O)c2ccccc2F)c1,–,3.593% and 6.463%
O=C(NCC1CCOC1)Nc1ccc(OCC(F)(F)F)nc1 (configuration not stated),-8.857,–
COc1c(CNC(c2ccccc2)c2nccn2C)c(C)nn1C (configuration not stated),11.35,–
O=C(c1ccc(OCC2CC2)nc1)N1CCCC(n2cccn2)C1 (configuration not stated),-19.18,–
Cc1ccc(CN2CC[C@@H]3[C@@H](CO[C@H]3CN3CCN(C)CC3)C2)s1.O=C(O)C(F)(F)F.O=C(O)C(F)(F)F.O=C(O)C(F)(F)F,10.79,–
N#Cc1c(C2CCOC2)cc(-c2ccc(N3CCCCC3)cc2)nc1N (configuration not stated),–,29.44% and 63.96% and 52.39%
NC(=O)CC1CCN(C(=O)NCc2ccc(-c3ccn[nH]3)cc2)CC1,2.866,–
CC(C)(C)n1ncc2c1CCCC2NCc1ccc2c(c1)OCCO2 (configuration not stated),–,101% and 99.54%
Cc1nn(C)c(C)c1-c1cnc(C2CCCN(C)C2)cn1 (configuration not stated),–,-21.75% and -20.87% and 0.3933%
Cc1ccc(CN2CCC3(CC2)CCN(C(=O)c2cccn2C)C3)cc1.O=C(O)C(F)(F)F,-1.664,–
